# According to the supplement of paper PMC12669032:
# Unmarked numbers belong to inactive results.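 The calls were made as follows: active = AUC reduced over 20% with Padj below 0.05 in at least 2 of 3 replicates; inactive = otherwise.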
# How the values were obtained:
# Assay in all cases: growth AUC relative to DMSO control (median of replicates) (fraction); higher = more growth (less inhibition), active = hit call of the paper
# Details in all cases: 20 µM; 24 h
# Coprococcus comes = test system: Coprococcus comes
# Summary of the method: (§1)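 Area under the growth curve was normalised to the plate median of solvent-only wells, or to row and column medians on the industrial chemical plate. Growth curves came from anaerobic gut bacterial monocultures in mGAM at 37 °C, seeded at OD600 0.05 with 20 µM compound (1% DMSO), and read at OD600 hourly for 24 h with the minimum OD set to 0. The value is the median of three biological replicates grown on separate days.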
# Escherichia coli ED1a = test system: Escherichia coli ED1a
# Summary of the method: as §1
# Escherichia coli IAI1 = test system: Escherichia coli IAI1
# Summary of the method: as §1
# Eubacterium rectale = test system: Eubacterium rectale
# Summary of the method: as §1
# [1] = test system: Fusobacterium nucleatum subsp. animalis
# Summary of the method: as §1
# Lactobacillus gasseri = test system: Lactobacillus gasseri
# Summary of the method: as §1
# Lactobacillus paracasei = test system: Lactobacillus paracasei
# Summary of the method: as §1
# Odoribacter splanchnicus = test system: Odoribacter splanchnicus
# Summary of the method: as §1
# [2] = test system: Parabacteroides distasonis
# Summary of the method: as §1
# Parabacteroides merdae = test system: Parabacteroides merdae
# Summary of the method: as §1
Structure (SMILES),growth AUC (Coprococcus comes),growth AUC (Escherichia coli ED1a),growth AUC (Escherichia coli IAI1),growth AUC (Eubacterium rectale),growth AUC [1],growth AUC (Lactobacillus gasseri),growth AUC (Lactobacillus paracasei),growth AUC (Odoribacter splanchnicus),growth AUC [2],growth AUC (Parabacteroides merdae)
CCOP(=S)(OCC)Oc1nc(Cl)c(Cl)cc1Cl,0.995,1.02,1.01,1.11,0.982,0.992,0.993,1,0.963,0.96
COC(=O)NS(=O)(=O)c1ccc(N)cc1,1.01,0.972,0.975,1.28,0.939,0.848,0.903,1.1,1.08,0.774 (active)
Cc1nc(N(C)C=O)nc(OC(=O)N(C)C)c1C,0.995,0.975,0.954,1.03,1.06,0.976,0.985,0.981,1.04,0.982
CCOC(=O)C(C)OC(=O)c1cc(Oc2ccc(C(F)(F)F)cc2Cl)ccc1[N+](=O)[O-] (stereo not given),0.933,1.01,0.964,1.01,0.999,0.86,0.973,0.891,0.789 (active),0.885
ClC1=C(Cl)[C@]2(Cl)[C@@H]3[C@H]4C[C@H]([C@@H]5O[C@H]45)[C@@H]3[C@@]1(Cl)C2(Cl)Cl,0.943,0.994,0.966,1.02,1.05,0.936,0.963,0.998,0.897,0.946
ClC1=C(Cl)[C@]2(Cl)C3CC=CC3[C@@]1(Cl)C2(Cl)Cl (stereo not given in full),0.942,0.99,1.01,0.951,0.846,0.989,1.03,0.987,1.04,0.984
Clc1ccc(Cl)cc1,0.985,1,1,1.05,1.1,0.981,0.936,1.03,0.999,1.02
CCCSP(=S)(OCC)Oc1ccc(Cl)cc1Cl (stereo not given),1,1.05,1.01,1.04,1.11,1.01,0.984,0.778,0.984,1.01
Nc1cnn(-c2ccccc2)c(=O)c1Cl,1.02,1.03,1,1.03,1.05,1.07,1.07,0.949,0.996,0.997
OC(c1ccc(Cl)cc1)(c1cncnc1)c1ccccc1Cl (stereo not given),0.987,0.991,0.973,1.14,1.01,0.922,1.12,0.611,0.886,0.299 (active)
COC(=O)N(OC)c1ccccc1COc1ccn(-c2ccc(Cl)cc2)n1,0.998,1.02,0.99,1.1,1.19,0.88,0.988,0.881,0.57 (active),0.911
CCCCN(CCCC)SN(C)C(=O)Oc1cccc2c1OC(C)(C)C2,1.09,0.972,1.01,1.22,1.02,0.884,0.981,1,0.895,0.951
C[C@@H]1C[C@@H]([C@H](O)CC2CC(=O)NC(=O)C2)C(=O)[C@@H](C)C1,1.03,1.01,1.02,0.992,1.12,0.936,1.06,1.02,0.985,1.03
Oc1c(Cl)ccc(Cl)c1Cl,0.98,1.02,0.985,0.969,1.05,0.922,1.01,0.915,0.911,0.981
COP(=S)(OC)Oc1cc(Cl)c(Cl)cc1Cl,0.979,1,0.971,0.945,1.06,1,1.02,0.88,0.936,0.983
CCS(=O)Cc1ccccc1OC(=O)NC (stereo not given),1.01,0.977,0.971,1.11,1.05,0.854,1.01,0.975,0.8,0.997
CC1=C(C(=O)Nc2ccccc2)SCCO1,0.998,1,1.04,1.06,1.09,0.993,1.04,0.985,1,1.01
CCS(=O)c1c(C#N)nn(-c2c(Cl)cc(C(F)(F)F)cc2Cl)c1N (stereo not given),0.99,0.988,0.995,1.02,1.04,0.909,1.02,0.971,0.949,0.965
COc1cc(OC)nc(Oc2cccc(Oc3nc(OC)cc(OC)n3)c2C(=O)[O-])n1.[Na+],0.98,0.989,0.979,1.01,1.04,0.958,0.982,1.01,0.994,1.01
Cc1cc(C(F)(C(F)(F)F)C(F)(F)F)ccc1NC(=O)c1cccc(I)c1C(=O)NC(C)(C)CS(C)(=O)=O,1.21,1.1,1.14,1.09,1.13,3.03,1.48,0.994,0.795,0.99
CCCCC(CC)COC(=O)c1ccccc1C(=O)OCC(CC)CCCC (stereo not given),0.999,0.983,0.977,1.02,1,0.892,1.07,1.1,0.985,0.965
COCc1cnc(C2=NC(C)(C(C)C)C(=O)N2)c(C(=O)O)c1 (stereo not given),0.971,1,0.982,1.09,1.05,0.91,0.934,1.05,1.03,0.987
CCCN(CCC)c1c([N+](=O)[O-])cc(S(N)(=O)=O)cc1[N+](=O)[O-],0.973,0.996,0.973,0.894,0.9,0.935,0.942,0.934,0.971,0.997
COP(=O)(OC)O/C(=C\Cl)c1ccc(Cl)cc1Cl,1.06,1.01,1,1.09,1.09,0.97,1.02,1.02,0.957,1.01
CCCOCC(=Nc1ccc(Cl)cc1C(F)(F)F)n1ccnc1,0.505 (active),0.994,0.995,0.382 (active),1.11,0.894,0.938,0.932,0.746 (active),0.894
O=C(NC(=O)c1c(F)cccc1F)Nc1ccc(Cl)c(Oc2ncc(C(F)(F)F)cc2Cl)c1,0.98,0.999,1.01,0.951,1.1,1.16,0.815,1.13,1.02,0.991
